Results on 40 molecules are retold here after PubChem BioAssay (Tox21).

The structures appear in SMILES notation. Results filed as inconclusive are left out. Unmarked numbers belong to inactive results. Calls follow the shape of the dose curve; as a rule, active = well fitted cell-killing curve with a large enough effect in the repeat runs (not every such curve was filed as active); inconclusive = weak or mixed curves, or effect the other way; inactive = no such curve, though single readings can be large or run the other way.
% is scaled to controls: 0 for no effect and ±100 for the full control effect.

This assay in a line: qHTS assay to identify small molecule antagonists of the estrogen related receptor signaling pathway with the pleiotropic PPARgamma coactivator (PGC) from Tox21 10K library - cell viability counter screen (AID 1224840). Also: nearly all actives have a fitted effect of over 40% in size. The settings on record: PGC/ERR reporter cells viability, CellTiter-Fluor, 17.5 h; series mostly up to 92.4 µM; viability change, negative = cytotoxic: at the top concentration. An excerpt:
National Center for Advancing Translational Sciences [NCATS]
NIH Chemical Genomics Center [NCGC]
U.S. Environmental Protection Agency [EPA]
National Institutes of Environmental Health Sciences [NIEHS]
National Toxicology Program [NTP]
U.S. Food and Drug Administration [FDA]
Estrogen related receptors (ERRs), the first orphan nuclear receptors discovered, play an important role in the control of cellular energy metabolism. ERRs are required for high-energy production in response to the environmental challenges. The pleiotropic PPARgamma coactivator (PGC) is a major partner of ERR and a key regulator in energy homeostasis. Together they have been implicated in the etiology of metabolic disorders such as Type 2 diabetes and metabolic syndrome. ERR-alpha was also identified as an adverse marker for breast cancer progression; ERR-alpha-positive tumors have a poor prognosis. To screen and to identify environmental compounds that perturb the ERR and PGC/ERR signaling pathways could provide valuable information for potential therapeutic or preventive measures in the treatment of metabolic disease. To differentiate true PGC/ERR antagonists or agonist from cytotoxic substances, the assay is multiplexed with cell viability assay.
Tox21 Assay Protocol Summary:
The PGC/ERR cells were dispensed at 2,000 cells/5 ul/well in 1536-well white plates using a Multidrop dispenser. After the assay plates were incubated at a 37 C/5% CO2 incubator for 6 hours, 23 nL of compounds dissolved in DMSO, positive and negative controls or DMSO only was transferred to the assay plate by a pin tool. The plates were incubated at 37 C for 17.5 hours. 1 ul/well of CellTiter-Fluor reagent was added into the assay plates using a Flying Reagent Dispenser. After 30-minute incubation at 37 C/5% CO2, the fluorescence intensity in the plates was measured using a ViewLux plate reader.
(In general: qHTS replaces the single test concentration by a dilution series.)
Take `[O-][n+]1cccc(CO)c1`: the “viability change, negative = cytotoxic” value is 18.9% [at 42.5 µM].

Take `Nc1c2c(nc3c1CCC3)CCCC2`: the “viability change, negative = cytotoxic” value was 11.5% [at 42.5 µM]. On to `Cc1ccc(C(=O)c2ccccc2)cc1`, for which the “viability change, negative = cytotoxic” value is 2.27%.

For the molecule `Cc1nc(C2CCCCC2)c(-c2ccc(S(N)(=O)=O)c(F)c2)o1`, the “viability change, negative = cytotoxic” value is 6.35% [at 42.5 µM].

With `CCOC(=O)C(=O)CCCCCCl`, the “viability change, negative = cytotoxic” value is 0.815% [at 42.5 µM].

Consider `CCCCS(=O)(=O)N[C@@H](Cc1ccc(OCCCCC2CCNCC2)cc1)C(=O)O`, for which the “viability change, negative = cytotoxic” value is 8.56% [at 42.5 µM]. As for `CCCCOCCOC(=O)COc1cc(Cl)c(Cl)cc1Cl`, the “viability change, negative = cytotoxic” value is 0.187%. Turning to `C=C[Si](OC(C)=O)(OC(C)=O)OC(C)=O`, the “viability change, negative = cytotoxic” value was 8.84%. For `Cc1ccc(-c2ccccc2C#N)cc1`, the “viability change, negative = cytotoxic” value was 0.0322% [at 42.5 µM]. Regarding `CO/N=C(\C(=O)N[C@@H]1C(=O)N2C(C(=O)O)=C(CSc3nc(=O)c(O)nn3C)CS[C@H]12)c1csc(N)n1`, the “viability change, negative = cytotoxic” value is 11.8% [at 42.5 µM]. Turning to `Cc1nc2ccc(CN(C)c3ccc(C(=O)N[C@@H](CCC(=O)O)C(=O)O)s3)cc2c(=O)[nH]1`, the “viability change, negative = cytotoxic” value is -2.62% [at 42.5 µM]. Then `CCOC(=O)OC(C)OC1=C(C(=O)Nc2ccccn2)N(C)S(=O)(=O)c2ccccc21` (stereo not given), with 1.56% [at 42.5 µM]; and `O=C(O)CC(C(=O)O)S(=O)(=O)O` (stereo not given), with 0.31%; and `Cc1coc2ccccc2c1=O`, with 14% [at 42.5 µM]. Take `C[N+]1(C)CCCC(OC(=O)C(O)(c2ccccc2)c2ccccc2)C1` (stereo not given): the “viability change, negative = cytotoxic” value was 7.71% [at 42.5 µM]. Then `CCCCCCCCCCOc1cc2c(=O)c(C(=O)OCC)c[nH]c2cc1OCC`, with 9.28% [at 8.39 µM]; and `Cc1ccc(C(=O)Nc2ccc(S(=O)(=O)O)c3cc(S(=O)(=O)O)cc(S(=O)(=O)O)c23)cc1NC(=O)c1cccc(NC(=O)Nc2cccc(C(=O)Nc3cc(C(=O)Nc4ccc(S(=O)(=O)O)c5cc(S(=O)(=O)O)cc(S(=O)(=O)O)c45)ccc3C)c2)c1`, with -7.4% [at 42.5 µM]; and `CCO[Si](OCC)(OCC)c1ccccc1`, with 9.47%. Next, `CCOc1c(N2CCOCC2)cnn(C)c1=O`: 14% [at 42.5 µM]; `CC(=O)Oc1cccc(C)c1`: 17.7% [at 42.5 µM]. Then `C=C(C)C(=O)OCC1CCCO1` (stereo not given), with 13.2%; and `Cc1c(N)c(=O)n(-c2ccccc2)n1C`, with -1.28% [at 42.5 µM]; and `Nc1ccn([C@@H]2O[C@H](CO)[C@@H](O)[C@@H]2O)c(=O)n1`, with 1.29%. Turning to `CC(C)[C@H]1CC[C@@H](C)CC1=O`, the “viability change, negative = cytotoxic” value is 13.9%. Next, `CCOC(=O)COc1cc(-n2ncc(C(F)(F)F)c(C)c2=O)c(F)cc1Cl`: 1.33%; `CC(C)(C)C(=O)Oc1ccc(S(=O)(=O)Nc2ccccc2C(=O)NCC(=O)O)cc1`: 0.0323% [at 42.5 µM]. Next, `CC(C)(N)C#N`: 3.04%.

As to `N[C@@H](CCC(=O)O)C(=O)O`, the “viability change, negative = cytotoxic” value was 9.29%. Next, `C=C(C)C(=O)OCC(O)CO` (stereo not given): 1.65% [at 42.5 µM]; `CCN(CC#N)c1cccc(C)c1`: 4.48%; `CCCOC(=O)CC`: 2.34%. Then `COCCOC[C@H](CC1(C(=O)NC2CCC(C(=O)O)CC2)CCCC1)C(=O)Oc1ccc2c(c1)CCC2` (stereo not given in full), with -10.4%; and `O=C(O)CNC(=O)c1ccc(CO)o1`, with -1.91%. Next, `CN1[C@@H]2CC[C@H]1CC(OC(=O)C(O)c1ccccc1)C2` (stereo not given in full): 4.73% [at 42.5 µM]; `CC(=O)Nc1ccc(OCC(O)CNC(C)C)cc1` (stereo not given): 10.4% [at 42.5 µM]. `c1coc(CNc2ncnc3nc[nH]c23)c1`: the “viability change, negative = cytotoxic” value is -0.387%. `CC(=O)c1ccccc1[N+](=O)[O-]`: the “viability change, negative = cytotoxic” value was 5.74%.

With `COc1ccc2cc1Oc1cc3c(cc1OC)CC[N+](C)(C)[C@H]3Cc1ccc(cc1)Oc1c(OC)c(OC)cc3c1[C@@H](C2)[N+](C)(C)CC3`, the “viability change, negative = cytotoxic” value is 1.6% [at 42.5 µM]. Turning to `CC1=CC(=O)[C@H]2C[C@@H]1C2(C)C`, the “viability change, negative = cytotoxic” value was 9.18%. Next, `COc1cc(C(=O)NCc2ccc(OCCN(C)C)cc2)cc(OC)c1OC`: 8.05% [at 42.5 µM].
